In PubChem BioAssay AID504832 (National Center for Advancing Translational Sciences (NCATS), 2011):
The whole screen tested about 310,000 compounds, of which about 18,000 (5.8%) were called active. Roughly 22% stayed inconclusive and do not appear here. Calls come from the whole dose curve; as a rule, active = well fitted inhibition curve with a large enough effect; inconclusive = small, poorly fitted or top-dose-only effect, or another doubt; inactive = no such curve, though single readings can be large or run the other way. What follows is part of a selection rich in actives, with near analogues and random picks from the rest.

Assay: Primary qHTS for delayed death inhibitors of the malarial parasite plastid, 48 hour incubation
Details: P. falciparum luciferase growth in erythrocytes; series mostly up to 28.7 µM; activity change, negative = inhibition: at the top concentration
How it was run: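 Luminescence readout; reporter = integrated firefly luciferase in P. falciparum. RBC culture at 2% hematocrit, 0.1% parasitemia final, 37 C/5% CO2; decreased signal taken as growth inhibition.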
% is set by controls: 0 for no effect and ±100 for the full control effect; potency is the fitted concentration of half-maximal effect.

| SMILES | activity change, negative = inhibition | Potency |
| --- | --- | --- |
| CCOc1ccc(-n2c(SCC(=O)OC)nc3sc4c(c3c2=O)CCN(C)C4)cc1 | – | 0.928 µM (active) |
| Cc1ccc(OCCNC(=O)CNC(=O)c2ccc(C)c(C)c2)cc1 | 6% (inactive) | – |
| Cc1onc(-c2ccccc2)c1C(=O)N1CCOCC1 | 12.5% (inactive) | – |
| Cn1c(O)c(C=Nc2ccc3c(c2)CCC3)c(=O)n(C)c1=O | 16.4% (inactive) | – |
| Cc1cc(C)cc(N(CCC#N)C(=O)CN2C(=O)NC3(CCCC3)C2=O)c1 | 17% (inactive) | – |
| C[n+]1cc(-c2ccccc2)oc1-c1ccccc1 | 79.7% (inactive) | – |
| COc1ccc(C(=O)OCC(=O)Nc2ccc3[nH]c(=O)[nH]c3c2)c(OC)c1OC | 2.5% (inactive) | – |
| CCOC(=O)Cn1c(SC)nc2sc3c(c2c1=O)CC(C)(C)OC3 | 0.338% (inactive) | – |
| O=C(NCCCn1ccnc1)/C(=C\c1ccccc1F)NC(=O)c1ccccc1 | 13.2% (inactive) | – |
| CCc1nc(SCC(=O)Nc2ccccc2OC)n[nH]1 | 29.7% (inactive) | – |
| CCc1ccc2c(c1)C(c1ccc([N+](=O)[O-])cc1)=NNC(c1ccccc1)=N2 | 4.15% (inactive) | – |
| Cn1ccnc1SCC(=O)Nc1ccc2c(c1)OCCO2 | 67.6% (inactive) | – |
| Cc1ccccc1C(=O)N1CCC(C(=O)Oc2ccc(C#N)cc2)CC1 | 10% (inactive) | – |
| Cc1ccc(C)c(-n2c(SCC(=O)O)nc3sc4c(c3c2=O)CCCC4)c1 | -7.11% (inactive) | – |
| Cc1ccc(S(=O)(=O)N2CCN(C(=O)c3ccc(-n4cncn4)c([N+](=O)[O-])c3)CC2)cc1 | -25.4% (inactive) | – |
| COc1ccc(/C=N/NC(=O)c2ccc3c(c2)OCCO3)c(OC)c1 | 27.3% (inactive) | – |
| CCOC(=O)N1CCN(C(=O)c2ccc(S(=O)(=O)c3ccc(C)cc3)c(NC(C)=O)c2)CC1 | -6.92% (inactive) | – |
| CN(C)CCCN=Cc1c(O)n(Cc2ccco2)c(=O)[nH]c1=O | 27.8% (inactive) | – |
| COc1ccccc1C(=O)NCCC(=O)NC(C)CCc1ccccc1 (stereo unspecified) | 5.59% (inactive) | – |
| CCOC(=O)c1c(N)n(Cc2ccccc2)c2nc3ccccc3nc12 | – | 9.28 µM (active) |
| C=CCc1cccc(/C=N/NC(=O)COc2ccc(-n3cnnn3)cc2)c1O | -22% (inactive) | – |
| CCc1cc2c(=O)n(-c3ccccc3)c(SCC(=O)O)nc2s1 | 7.53% (inactive) | – |
| O=C(C1CC(=O)N(c2ccc(Br)cc2)C1)N1CCCC1 (stereo unspecified) | 7.71% (inactive) | – |
| C=CCn1c(=NC(=O)c2cccs2)sc2cc(NC(C)=O)ccc21 | 105% (inactive) | – |
| Cc1nc(COc2cc3oc(=O)cc(C)c3cc2Cl)cs1 | 56.1% (inactive) | – |
| Cc1ccc(Nc2nc(N)nc(CN3CCN(Cc4ccccc4)CC3)n2)cc1Cl | 6.24% (inactive) | – |

| SMILES | activity change, negative = inhibition | Potency |
| --- | --- | --- |
| CCCN1C(=O)C(Cc2nc3ccccc3c(=O)n2-c2ccccc2)c2cc(C)ccc21 (stereo unspecified) | – | 13.1 µM (active) |
| Cn1c(=O)n(C)c2cc(S(=O)(=O)N3CCCc4ccccc43)ccc21 | -12.1% (inactive) | – |
| CC(NCC(=O)Nc1ccccc1C(=O)NC1CC1)c1ccccc1Cl (stereo unspecified) | – | 9.28 µM (active) |
| Cc1ccc(NC(=O)C2CCCN2C(=O)OCc2ccccc2)cc1C (stereo unspecified) | -6.37% (inactive) | – |
| O=S(=O)(c1ccc2c(c1)OCCO2)N1CCc2ccccc21 | -4.28% (inactive) | – |
| N#C[C@]1(S(=O)(=O)c2ccccc2)C[C@@H]2ON=C(c3cccc(Br)c3)[C@@H]2C1 | -5.53% (inactive) | – |
| COc1ccc(C(=O)N2CCc3cc(OC)c(OC)cc3C2c2cccc([N+](=O)[O-])c2)cc1 (stereo unspecified) | – | 6.57 µM (active) |
| O=C(O)c1ccc(N/N=C/c2cn(-c3ccccc3)nc2-c2cccs2)cc1 | – | 0.828 µM (active) |
| Cc1ccc(NC(=O)CNCc2ccccn2)cc1S(=O)(=O)N(C)C | – | 16.5 µM (active) |
| CCN(CC(=O)Nc1ccccc1OC)C(=O)CC1CC2CCC1C2 (stereo unspecified) | -19% (inactive) | – |
| COC(=O)C1=C(c2ccc(C(C)=O)cc2)C[C@@H]2CC[C@H]1N2C(=O)NCCNC(C)=O | 37.2% (inactive) | – |
| CCOC(=O)Nc1ccc(NC(=O)OCC)cc1 | 56% (inactive) | – |
| COc1cccc(CNC(=O)C2CC(=O)N(C3CCCCCCC3)C2)c1 (stereo unspecified) | -13.4% (inactive) | – |
| CN1CCN(S(=O)(=O)c2cccc(C(=O)N3CCc4ccccc43)c2)CC1 | 7.8% (inactive) | – |
| CC(O)c1nc2ccccc2n1Cc1ccc([N+](=O)[O-])cc1 (stereo unspecified) | -3.37% (inactive) | – |
| O=C1N/C(=C/c2cccs2)C(=O)N1Cc1ccc(F)cc1 | -9.77% (inactive) | – |
| COc1cc2c(cc1OC)C(c1cccc([N+](=O)[O-])c1)=NCC2 | -14.1% (inactive) | – |
| O=C(CN1CCCCC1)Nc1ccccc1C(=O)NC1CC1 | 14% (inactive) | – |
| CCCc1cc(=O)[nH]c(SCC(=O)N2C(C)CCCC2C)n1 (stereo unspecified) | 10.6% (inactive) | – |
| C=CCn1c(=NC(=O)c2ccc(S(=O)(=O)N3CCCC3)cc2)sc2cc(NC(C)=O)ccc21 | – | 1.85 µM (active) |
| CC(C)C[C@H](NC(=O)[C@@H]1O[C@H]1C(=O)O)C(=O)NCCCCN=C(N)N | – | 11.7 µM (active) |
| Cc1cc(C)n(CCNS(=O)(=O)c2ccc(Cl)cc2)n1 | -7.98% (inactive) | – |
| O=c1oc2ccccc2c(NC2CCCCC2)c1NS(=O)(=O)c1ccc(Cl)cc1 | 16.6% (inactive) | – |
| COc1ccc(CC2(CO)CCN(Cc3cnn(C)c3)CC2)cc1 | 2.96% (inactive) | – |
| Cc1ccc(-n2ncc3c2CCCC3NC(=O)c2cnccn2)cc1C (stereo unspecified) | -16.1% (inactive) | – |
| COc1ccc(NC(=O)c2cccc3c2C(=O)N(CC2CCCO2)C3)cc1OC (stereo unspecified) | -17.8% (inactive) | – |

| SMILES | activity change, negative = inhibition | Potency |
| --- | --- | --- |
| O=C(c1cccs1)N1CCN(C(=O)N2CCOCC2)CC1 | 16.9% (inactive) | – |
| O=C(NCc1ccncc1)C(=O)NCC1OCCN1S(=O)(=O)c1ccc(Br)cc1 (stereo unspecified) | 9.05% (inactive) | – |
| CC(C)(C)C(=O)CN1C2=NCCN2c2ccccc21 | 0.643% (inactive) | – |
| CC(C)(C)OC(=O)Nc1ccc([C@@H](NC(=O)OC(C)(C)C)C(=O)OC(C)(C)C)cc1 | – | 2.08 µM (active) |
| O=C(Cn1nc(CNc2ccc(Cl)cc2)[n+]2c1CCCCC2)c1ccc(Cl)cc1 | – | 1.04 µM (active) |
| CCOc1ccc(CC(=O)NCCS(=O)(=O)N2CCN(c3ccccc3)CC2)cc1 | -14.8% (inactive) | – |
| CCOC(=O)N1CCN(C(=O)c2ccc3c(c2)N(Cc2ccc(C)cc2)CCS3)CC1 | – | 13.1 µM (active) |
| O=C(COc1ccccc1Cl)Nc1ccccc1C(=O)NC1CC1 | -4.82% (inactive) | – |
| Oc1c(C(c2ccccn2)N2CCOCC2)ccc2cccnc12 (stereo unspecified) | – | 9.28 µM (active) |
| C[C@H](OC(=O)n1ccnc1)[C@@H]1O[C@@]2(C)CCC[C@@H]1O2 | 2.35% (inactive) | – |
| CCSc1nc2sc3c(c2c(=O)n1-c1ccc(C)cc1)CCN(C)C3 | – | 2.62 µM (active) |
| O=C(CN1CCN(S(=O)(=O)c2ccc(Cl)s2)CC1)N1CCCCC1 | -8.33% (inactive) | – |
| O=C(O)c1cccc(S(=O)(=O)N2CC=C(c3ccccc3)CC2)c1 | -23.1% (inactive) | – |
| CC(Sc1nnc(COc2ccccc2)n1-c1ccccc1)C(=O)O (stereo unspecified) | -26.1% (inactive) | – |
| O=C(CN1C(=O)NC2(CCCCC2)C1=O)NCCc1c[nH]c2ccccc12 | -11% (inactive) | – |
| O=C(CN1CCN(c2nc(-c3ccccc3)cs2)CC1)NCc1ccc2c(c1)OCO2 | -11.5% (inactive) | – |
| Cn1c(CCc2ccccc2)nnc1SCC(N)=O | 2.6% (inactive) | – |
| COC(=O)C1=C(c2c(C)noc2C)C[C@@H]2CC[C@H]1N2C(=O)NCc1ccc2c(c1)OCO2 | -0.217% (inactive) | – |
| Cc1cc(C(=O)Nc2nnc(C3CC3)s2)c(C)s1 | 234% (inactive) | – |
| CC1CCN(C(=O)c2cccc(S(=O)(=O)N3CCCc4ccccc43)c2)CC1 | -65.1% (inactive) | – |
| COc1ccc(C)cc1NC(=O)CNCc1cccs1 | 3.51% (inactive) | – |
| CCN1C(=S)N[C@@H](CCc2ccccc2)[C@H](C(=O)OC)[C@H]1C | – | inactive |
| O=C(COc1ccc2c3c(c(=O)oc2c1)CCCC3)NCC(O)c1ccccc1 (stereo unspecified) | 0.369% (inactive) | – |
| CCOc1ccc(-n2c(SCC(N)=O)nnc2-c2ccco2)cc1 | 12.9% (inactive) | – |
| O=C(Oc1cccc(C(=S)N2CCOCC2)c1)c1cccc(Cl)c1 | 10.5% (inactive) | – |
| COc1ccccc1/C=C/CN1CCC(CO)(Cc2ccccc2)CC1 | – | 11.7 µM (active) |

| SMILES | activity change, negative = inhibition | Potency |
| --- | --- | --- |
| CCOC(=O)C1=C(c2ccccc2)NC(=O)NC1c1cc(OC)c(OC)cc1OC (stereo unspecified) | 4.34% (inactive) | – |
| O=C1C(=O)N(CCN2CCOCC2)C(c2cccc(Cl)c2)/C1=C(/O)c1ccc2c(c1)OCO2 (stereo unspecified) | 79.2% (inactive) | – |
| O=C1Nc2ccccc2C12Nc1ccccc1S2 (stereo unspecified) | -8.82% (inactive) | – |
| Cc1c(C)c2ccc(OCC(=O)N3CCN(c4cccc(Cl)c4)CC3)cc2oc1=O | 11.4% (inactive) | – |
| CC(C)c1ccc(S(=O)(=O)N2CCN(C(=O)c3ccc(N4CCCC4)c([N+](=O)[O-])c3)CC2)cc1 | -11.7% (inactive) | – |
| COc1ccc2cc1Oc1ccc(cc1)C[C@H]1c3cc(c(OC)cc3CCN1C)Oc1c(O)c(OC)cc3c1[C@H](C2)N(C)CC3 | – | 2.94 µM (active) |
| CCCC(NC(=O)c1ccccc1)c1nc2ccccc2n1Cc1ccc(C(=O)OC)o1 (stereo unspecified) | – | 13.1 µM (active) |
| Cc1ccc(NS(=O)(=O)c2ccc(C(C)(C)C)cc2)cn1 | -7.91% (inactive) | – |
| COCCCNc1nc2c(-c3cccc(C)c3)nnn2c2ccc(Cl)cc12 | -9.36% (inactive) | – |
| CCc1noc(C)c1C(=O)N1CCCSC1=Nc1ccccc1OC | -6.15% (inactive) | – |
| CC1=C(C(=O)OCC2CCCCC2)C(c2ccc(F)cc2)NC(=O)N1 (stereo unspecified) | 29.1% (inactive) | – |
| O=C(CN1CCN(C2CCS(=O)(=O)C2)CC1)N1N=C(c2ccc(Cl)cc2)CC1c1ccco1 (stereo unspecified) | 28.6% (inactive) | – |
| COc1ccc(-n2c(=S)[nH]c3sc4c(c3c2=O)CCc2ccccc2-4)cc1 | -0.883% (inactive) | – |
| CC(C)(C)C(=O)NC1CC2CCCC(C1)N2C(=O)Nc1ccccc1F (stereo unspecified) | 11.9% (inactive) | – |
| COc1ccccc1C1SCCN1C(=O)c1ccc([N+](=O)[O-])cc1 (stereo unspecified) | -5.95% (inactive) | – |
| O=C(Nc1sc2c(c1C(=O)O)CCC2)c1ccccc1F | 50.4% (inactive) | – |
| O=C(O)/C=C/c1cn(-c2ccccc2)nc1-c1cccs1 | 43.4% (inactive) | – |
| Cc1oc2c(c1C(=O)N1CCOCC1)C(=O)c1ccccc1C2=O | – | 4.15 µM (active) |
| COC(=O)c1ccc(NCC(=O)N2CCCCCC2)cc1 | 190% (inactive) | – |
| NS(=O)(=O)c1ccc(CNC(=O)c2cccc(S(=O)(=O)N3CCc4ccccc43)c2)cc1 | – | 14.7 µM (active) |
| CCCSc1nc2sc3c(c2c(=O)n1-c1ccc(OC)cc1)CCN(C)C3 | – | 7.38 µM (active) |
| Cc1cc2c(cc1C)N(Cc1ccccc1)C1=NCCCN12 | – | 11.7 µM (active) |
| O=S(=O)(Nc1ccc(-n2cnnn2)cc1)c1ccc(Cl)cc1 | -3.82% (inactive) | – |
